Results filed as inconclusive are left out. Calls of active or inactive are those of the source. Calls come from the whole dose curve; as a rule, active = well fitted cell-killing curve with a large enough effect in the repeat runs; inconclusive = weak or mixed curves, or effect the other way; inactive = no such curve, though single readings can be large or run the other way.
Assay: qHTS assay to identify small molecule antagonists of the peroxisome proliferator-activated receptor gamma (PPARg) signaling pathway - cell viability counter screen (AID 743194); note: nearly all actives have a fitted effect of over 55% in size
Settings: PPARg-bla HEK293H viability, CellTiter-Glo luminescence, 17 h, co-treated with 50 nM rosiglitazone; series mostly up to 62.6 µM
Description: U.S. Tox21 Program National Center for Advancing Translational Sciences [NCATS] NIH Chemical Genomics Center [NCGC] U.S. Environmental Protection Agency [EPA] National Institutes of Environmental Health Sciences [NIEHS] National Toxicology Program [NTP] U.S. Food and Drug Administration [FDA] Tox21 Assay Overview: The peroxisome proliferator-activated receptors (PPARs) are lipid-activated transcription factors of the nuclear receptor superfamily with three distinct subtypes namely PPAR alpha, PPAR delta (also called PPAR beta) and PPAR gamma (PPARg). All these subtypes heterodimerize with Retinoid X receptor (RXR) and these heterodimers regulate transcription of various genes. PPAR-gamma receptor (glitazone receptor) is involved in the regulation of glucose and lipid metabolism. To identify the compounds that activate PPAR-gamma signaling, GeneBLAzer PPAR gamma UAS-bla HEK293H cell line (Invitrogen, Carlsbad, CA, USA) containing a beta-lactamase reporter gene under the control of an Upstream Activator Sequence (UAS) was used to screen the Tox21 compound library. The cytotoxicity of the Tox21 compound library against the PPARg-bla cell line was tested in parallel by measuring the cell viability using CellTiter-Glo assay in the same wells.
Tox21 Assay Protocol Summary: PPARg-bla cells were dispensed at 3000 cells/5uL/well in 1536-well black wall/clear bottom plates using a Multidrop Combi (Thermo Fisher Scientific, Waltham, MA) dispenser. After the assay plates were incubated at 37 C and 5% CO2 for 5 h, 23 nL of compounds dissolved in DMSO, positive controls or DMSO only was transferred to the assay plate by a Pintool station (Kalypsys, San Diego, CA), followed by addition of 1ul Rosiglitazone (50 nM, final concentration in the wells). The assay plates were incubated at 37 C for 17 h, and then 1 uL of LiveBLAzerTM B/G FRET substrate was added using a Bioraptr Flying Reagent Dispenser (FRD) workstation (Beckman Coulter, Indianapolis, IN, USA). The assay plates were incubated at room temperature for 1 h and fluorescence intensity was measured by an Envision plate reader (PerkinElmer, Shelton, CT). For cell viability readout that measures cytotoxicity, 4 ul/well of CellTiter-Glo reagent was added into the assay plates using a Flying Reagent Dispenser. After 30 min incubation at room temperature, the luminescence intensity in the plates was measured using a ViewLux plate reader (PerkinElmer).

SMILES	outcome
NC(=S)NNC(N)=S	inactive
Cc1ccc2ncccc2c1	inactive
C[Si]1(C)O[Si](C)(C)O[Si](C)(C)O[Si](C)(C)O1	inactive
CC(CCO)CC(C)(C)C (stereo not given)	inactive
NCCN1CCNCC1	inactive
C=CCc1ccc(OC)c(OC)c1	inactive
C=CC(C)CCCC(C)(C)O (stereo not given)	inactive
OCc1ccccc1	inactive
CC(O)CC(C)(C)O (stereo not given)	inactive
O=C(OCC1CCC2OC2C1)C1CCC2OC2C1 (stereo not given)	inactive
COC(=O)CCCC(=O)OC	inactive
CN(C)c1ccc(Cc2ccc(N(C)C)cc2)cc1	inactive
O=C1c2ccccc2CCc2ccccc21	inactive
CC(C)CC(=O)CC(C)CC(C)C (stereo not given)	inactive
CC(C)=CCl	inactive
O=C1CCCC1	inactive
CCNc1ccccc1	inactive
CCCCOC(=O)c1ccc(N)cc1	inactive
O=C(O)Cn1c(=O)n(Cc2ccc(Br)cc2F)c(=O)c2ccc(Cl)cc21	inactive
COc1ccc(C)cc1N	inactive

SMILES	outcome
CCCOC(=O)c1ccccc1	inactive
O=S(=O)(O)c1ccccc1	inactive
CC1(C)S[C@@H]2[C@H](NC(=O)COc3ccccc3)C(=O)N2[C@H]1C(=O)O	inactive
CC(=O)OCc1ccccc1	inactive
c1ccc2c(c1)Cc1ccccc1-2	inactive
NCCNCCN	inactive
O=C(O)CCCCCCCCC(=O)O	inactive
COc1ccc([N+](=O)[O-])cc1N	inactive
CCCCCCCCCCN	inactive
c1ccc(Oc2ccccc2)cc1	inactive
COc1cc(OC)c(C(=O)CCCN2CCCC2)c(OC)c1	inactive
C=CCCCCCCCCC(=O)O	inactive
OC1C(O)C(O)C(O)C(O)C1O (stereo not given)	inactive
N[C@H](Cc1c[nH]c2ccccc12)C(=O)O	inactive
CN1C(=O)CC[C@H]1c1cccnc1	inactive
Cc1ccc([N+](=O)[O-])cc1S(=O)(=O)O	inactive
C=C(C)CNCC	inactive
CC(CCl)OP(=O)(OC(C)CCl)OC(C)CCl (stereo not given)	inactive
CN/C(=C\[N+](=O)[O-])NCCSCc1csc(CN(C)C)n1	inactive
Nc1ccc(Cl)c(N)c1	inactive

— PubChem BioAssay (Tox21)
